PD-1 reverse act = activators reversing PD-1 mediated T-cell inhibition; primary human CD4 T cells, PD-L1 beads, CellTiter-Glo 96 h; 29,000 tested, under 10 active; activation, % (concentration not given with the values); call rule not given here;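 further: 0% = median vehicle wells and 100% = positive control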
NOMO-1 viab = STK33 inhibitor candidate reducing NOMO-1 cell viability | AID 2330 | 37,000 tested, 7.5% active | inhibition, % (concentration not given with the values) | NOMO-1 AML viability, CellTiter-Glo luminescence, 72 h; in the data active means inhibition above about 80%
STK33 inh = human STK33 kinase inhibition | Q9BYT3 | ADP-Glo luminescence, MBP substrate | inhibition, % at 12.5 µM | 27,000 tested, 0.44% active; in the data active means inhibition above about 20%
Active calls of the source: *; u = inconclusive; x = no result shown. The entries come from a sample that favours hits as a whole.

SMILES	PD-1 reverse act	NOMO-1 viab	STK33 inh
Cc1ccc(S(=O)(=O)Nc2ccc3c(c2)C(=O)N([C@@H](C)CO)C[C@@H](C)[C@@H](CN(C)Cc2ccc(Cl)c(Cl)c2)O3)cc1	-2	117*	x
C[C@H]1CN([C@@H](C)CO)C(=O)c2cc(NC(=O)Nc3cccc4ccccc34)ccc2O[C@H]1CN(C)Cc1ccc(Cl)c(Cl)c1	-2	u	1
CN1C(=O)C(O)(CC(=O)c2ccco2)c2cc(Cl)ccc21 (stereo not given)	1	133*	-3
CC(C)N1CCN(c2ccc(OC[C@H]3CO[C@](Cn4cncn4)(c4ccc(Cl)cc4Cl)O3)cc2)CC1	x	31	-2
O=C(CC1(O)C(=O)N(Cc2ccc(Cl)cc2)c2ccc(Cl)cc21)c1ccco1 (stereo not given)	2	114*	1
Cc1ccc(S(=O)(=O)Nc2ccc3c(c2)CC(=O)N([C@@H](C)CO)C[C@H](C)[C@H](CN(C)CC2CCCCC2)O3)cc1	-1	102*	2
C[C@H]1CN([C@@H](C)CO)C(=O)c2cccc(NS(=O)(=O)c3ccc(Cl)cc3)c2O[C@H]1CN(C)S(=O)(=O)c1cccs1	-1	24	x
C[C@H](CO)N1C[C@H](C)[C@H](CN(C)C(=O)Nc2ccc(C(F)(F)F)cc2)Oc2c(NC(=O)Nc3ccc(C(F)(F)F)cc3)cccc2C1=O	-8	u	x
CC1(C)CC[C@]2(C(=O)O[C@@H]3O[C@H](CO)[C@@H](O)[C@H](O)[C@H]3O)CC[C@]3(C)C(=CCC4[C@@]5(C)CC[C@H](O[C@@H]6O[C@H](C(=O)O)[C@@H](O)[C@H](O)[C@H]6O)C(C)(C)C5CC[C@]43C)C2C1 (stereo not given in full)	0	115*	-5
O=C(CC1Nc2cccc3cccc(c23)NC1=O)Nc1cccc([N+](=O)[O-])c1 (stereo not given)	-3	61	0
CCOC(=O)c1cnc2ccc(OCC)cc2c1N1CCN(c2ccccc2)CC1	-1	67	x
C[C@@H]1CN([C@H](C)CO)C(=O)c2cccc(N(C)C)c2O[C@H]1CN(C)Cc1ccc(Cl)c(Cl)c1	x	88*	x
Cc1noc(C)c1NC(=O)N(C)C[C@H]1Oc2c(NS(=O)(=O)c3ccc(Cl)cc3)cccc2C(=O)N([C@H](C)CO)C[C@@H]1C	x	6	x
C[C@H](CO)N1C[C@H](C)[C@H](CN(C)Cc2ccc3c(c2)OCO3)Oc2ccc(NS(=O)(=O)c3ccc(F)cc3)cc2C1=O	-1	112*	x
O=C(CSc1nc(-c2ccccc2)cc(C(F)(F)F)n1)Nc1ccc(F)cc1	x	34	0
C[C@@H]1CN([C@H](C)CO)C(=O)Cc2cc(NC(=O)Nc3ccc(F)cc3)ccc2O[C@@H]1CN(C)Cc1ccc(C(F)(F)F)cc1	-4	u	1
CN(c1cccc(NC(=O)CN2C(=O)c3cccc4cccc2c34)c1)S(C)(=O)=O	x	-2	1
C[C@@H]1CN([C@@H](C)CO)C(=O)c2cc(NC(=O)C3CCCCC3)ccc2O[C@@H]1CN(C)Cc1ccc(Oc2ccccc2)cc1	0	115*	x
COC(=O)c1ccccc1NC(=O)CNS(=O)(=O)c1c(C)cc(C)cc1C	0	7	-4
O=C1CN(/N=C/c2ccc([N+](=O)[O-])o2)C(=O)N1	1	45	1
COc1ccc(OC)c(N(CC(=O)Nc2ccc(F)c(F)c2)S(C)(=O)=O)c1	x	11	-4
O=C(CC1(O)C(=O)N(Cc2cccc3ccccc23)c2ccccc21)c1ccc(F)cc1 (stereo not given)	x	84*	2
COc1ccc2nc(SCC(=O)Nc3cccc([N+](=O)[O-])c3)[nH]c2c1	-7	24	u
COc1ccc(S(=O)(=O)Nc2ccc3c(c2)CC(=O)N([C@H](C)CO)C[C@@H](C)[C@@H](CN(C)Cc2ccc(Oc4ccccc4)cc2)O3)cc1	-2	116*	-1
Cc1ccc(C(=O)Nc2cc3ccccc3oc2=O)cc1	0	139*	x
SMILES	PD-1 reverse act	NOMO-1 viab	STK33 inh
COc1ccc(NC(=O)N(C)C[C@H]2OCCCC[C@@H](C)Oc3ccc(NC(=O)Nc4ccc(C(F)(F)F)cc4)cc3C(=O)N([C@H](C)CO)C[C@@H]2C)cc1	x	32	-1
COc1ccc(CCN2C(=O)CSC2=NC2CC2)cc1OC	0	-14	x
CSc1nc2ccccc2c(=O)n1C	0	11	x
COc1ccc(NC(=O)Nc2ccc3c(c2)C(=O)N([C@H](C)CO)C[C@H](C)[C@@H](CN(C)Cc2ccc(Cl)c(Cl)c2)OCCCC[C@@H](C)O3)cc1	x	43	2
C[C@@H]1CN([C@@H](C)CO)C(=O)c2cccc(NC(=O)c3ccc(-c4nccs4)cc3)c2O[C@@H]1CN(C)Cc1ccccc1	-1	14	x
C[C@@H]1CN([C@H](C)CO)C(=O)Cc2cc(NC(=O)Cn3cnnn3)ccc2O[C@H]1CN(C)S(C)(=O)=O	x	21	6
C[C@@H]1CN([C@@H](C)CO)C(=O)c2cccc(NC(=O)Nc3ccc(C(F)(F)F)cc3)c2O[C@H]1CN(C)Cc1ccccc1	-7	103*	x
